Assay [1] can be described thus: inhibitors of TNFa-induced NFkB p65 translocation, primary screen, imaging, HUVEC, MLSMR starter and 10KST1 sets (AID 438;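 active means inhibition above 20% together with a positive visual image hit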;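 further: compound added about 3h40 before a 20 min TNFalpha stimulation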;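 on inhibition: signal is the nuclear over cytoplasmic p65 intensity ratio per well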). The following applies: HUVEC TNFa-induced p65 nuclear translocation; cell count: measured here: nuclei count (cytotoxicity indicator), at 2.08 µM; inhibition: at 2 µM, stronger effect = higher value, 0% TNFa-plus-vehicle, 100% no-TNFa wells.
The nature of assay [2]: inhibitors of mutant huntingtin aggregation, primary screen, imaging, exon1htt(103Q)mCFP cells, high-content imaging (AID 483;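 active means visual image review flags a hit and inhibition of aggregation exceeds 20%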;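 further: compound exposure lasted 3 days before fixation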;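 on nuclei count: percent of the per-plate median nuclei count of sample wells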). The following applies: exon1htt(103Q)mCFP cell line, aggregate imaging, at 2 µM; inhibition of aggregation: stronger effect = higher value; nuclei count: measured here: cell count, toxicity.
Assay [3] is described as follows: inhibitors of E-selectin induction by TNFa, primary screen, imaging, HUVEC, immunofluorescence, MLSMR starter and 10KST1 sets (AID 487;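 active means visually confirmed hit in the image check and inhibition above 20%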;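 on inhibition: signal is fraction of cell area covered by stained E-selectin grains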;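 on nuclei count: 100% = median nuclei count of all wells on the same plate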). The following applies: HUVEC TNFalpha-induced E-selectin immunofluorescence imaging, at 2 µM; inhibition: stronger effect = higher value; nuclei count: measured here: cell number, toxicity.
The target of assay [4] is Voltage-gated potassium channel subunit beta-2 (Rattus norvegicus) (UniProt P62483). Put plainly: KvBeta enzyme negative modulators, primary screen, biochemical, NADPH fluorescence (AID 622;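 active means fluorescence slope higher than the sample average by over 3 SD, cut at about -0.22 in these data, passing the limit was not always enough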;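 further: slope of raw intensity against log time taken from 70 to 1610 s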). The following applies: recombinant KvBeta, 4-cyanobenzaldehyde reduction, at 10 µM, stronger effect = higher value.
Assay [5] has the same target. Put plainly: KvBeta positive modulators, primary screen, biochemical, NADPH fluorescence (AID 623;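 active means NADPH fluorescence slope more negative than the mean of all samples by about 3 SD, 99.7% confidence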;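 further: fluorescence intensity change per second fitted from 20 to 320 s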). The following applies: Recombinant KvBeta, NADPH fluorescence decrease slope, 10 min; at 10 µM; stronger effect = lower value.
The target in assay [6] is Alpha-2C adrenergic receptor (Homo sapiens) (UniProt P18825). Put plainly: modulators of alpha2C/GIRK thallium flux, primary screen, cell-based, HEK293 alpha2C/GIRK1/2 (AID 624).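 Further: slope of fluorescence ratio to pre-addition baseline per second over 15 to 24 s.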 The following applies: thallium flux BTC fluorescence, at 10 µM, actives lie on both sides.
Assay [7] is described as follows: inhibitors of Sendai virus-induced IRF3 signaling, primary screen, TLR/RLR signaling modifier project, cell-based, Sendai virus stimulus, luciferase, 10K MLSCN set (AID 602276;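 active means inhibition at or above 50% at 10 µM; inactive means inhibition below 50%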;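 further: firefly luciferase from ISG56 promoter only with Renilla not read in this screen; 0% = Sendai virus plus DMSO and 100% = medium plus DMSO without virus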). As to conditions: HEK293 RL24 IRF3 luciferase reporter, at 10 µM, stronger effect = higher value.
A short description of assay [8]: inhibitors of poly I:C-induced TLR3 signaling, primary screen, cell-based, poly I:C stimulus, luciferase, 10K MLSCN set (AID 602277;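 active means inhibition of the reporter signal at or above 50%; inactive means inhibition below 50%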). The following applies: HEK293-TLR3 RL24 IRF3 luciferase reporter, at 10 µM, stronger effect = higher value.

The source made the active and inactive calls.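 How the source made its calls, unless noted: active means fluorescence slope after compound addition differing from the mean of all screened samples at 99.7% confidence, in either direction; inactive means the rest.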

Sequence of Voltage-gated potassium channel subunit beta-2 (Rattus norvegicus) (P62483 whole entry, looked up): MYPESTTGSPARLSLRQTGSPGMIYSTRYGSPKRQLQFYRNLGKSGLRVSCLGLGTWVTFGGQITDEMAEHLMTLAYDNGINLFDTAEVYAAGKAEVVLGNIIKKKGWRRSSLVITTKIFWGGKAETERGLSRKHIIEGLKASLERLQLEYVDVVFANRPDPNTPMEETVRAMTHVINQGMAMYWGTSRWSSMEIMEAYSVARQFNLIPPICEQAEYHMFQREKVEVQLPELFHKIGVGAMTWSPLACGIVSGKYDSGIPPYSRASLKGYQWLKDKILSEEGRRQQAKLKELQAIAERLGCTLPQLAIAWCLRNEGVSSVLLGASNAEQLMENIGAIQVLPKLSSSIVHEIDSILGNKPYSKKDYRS
Sequence of Alpha-2C adrenergic receptor (Homo sapiens) (P18825 whole entry, looked up): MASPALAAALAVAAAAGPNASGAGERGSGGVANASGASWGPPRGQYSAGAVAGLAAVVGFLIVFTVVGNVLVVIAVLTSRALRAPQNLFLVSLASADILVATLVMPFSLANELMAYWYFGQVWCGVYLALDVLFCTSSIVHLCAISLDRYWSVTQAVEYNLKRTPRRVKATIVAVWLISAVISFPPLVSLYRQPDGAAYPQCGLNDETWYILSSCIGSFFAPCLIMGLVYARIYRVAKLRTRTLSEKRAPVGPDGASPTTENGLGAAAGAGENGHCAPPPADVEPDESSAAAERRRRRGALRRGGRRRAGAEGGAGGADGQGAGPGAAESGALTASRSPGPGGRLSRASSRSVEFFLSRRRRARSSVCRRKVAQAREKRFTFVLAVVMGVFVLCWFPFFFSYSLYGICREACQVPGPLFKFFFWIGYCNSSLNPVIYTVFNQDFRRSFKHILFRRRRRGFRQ

As for `C=CCN=C1SCC(=O)N1S(=O)(=O)c1ccc(C)cc1`, the cell count in assay [1] is 342. For the same compound, the inhibition was -0.2% (inactive) in assay [1], -135% (inactive) in assay [3], 5.91% (inactive) in assay [7] and 11.1% (inactive) in assay [8]. Besides, the inhibition of aggregation in assay [2] is 3.3% (inactive). In addition, the nuclei count in assay [2] came to 91.1%; in assay [3], 124%. In assay [4], the fluorescence slope was -0.364 (inactive). In assay [5], the NADPH fluorescence slope is -6.1e-05 (inactive). The slope in assay [6] is 0.00404 (inactive).
For `COC(=O)c1cccc(Oc2nc3c(c(=O)n(C)c(=O)n3C)n2C(C)C)c1`, the cell count in assay [1] came out at 668. Besides, the inhibition in assay [1] was -5.8% (inactive); in assay [3], -55.6% (inactive); in assay [7] it was 15% (inactive); in assay [8], 28.3% (inactive). For the same compound, the inhibition of aggregation in assay [2] was 3.9% (inactive). Moreover, the values for the nuclei count in assay [2] and in assay [3] were 102% and 106%, respectively. Moreover, the fluorescence slope in assay [4] is -0.436 (inactive). In addition, in assay [5], the NADPH fluorescence slope is -3.6e-05 (inactive). Besides, the slope in assay [6] is 0.00584 (inactive).
`CC(=O)N(CCN(C(C)=O)c1ccccc1)c1ccccc1`: in assay [1], the cell count came out at 448. Also, the inhibition in assay [1] is -1.1% (inactive); in assay [3], 12.5% (inactive); in assay [7], 13.8% (inactive); in assay [8] it was 17.2% (inactive). The inhibition of aggregation in assay [2] is 4% (inactive). Further, the nuclei count was 80.2% in assay [2] and 88.5% in assay [3]. Also, the fluorescence slope in assay [4] was -0.454 (inactive). Also, the NADPH fluorescence slope in assay [5] is 7e-05 (inactive). Also, the slope in assay [6] is 0.00518 (inactive).
With `Cc1ccc(C(C)n2cc(C(=O)NCCN3CCN(C)CC3)nn2)cc1` (centres undefined), in assay [1], the cell count was 429. For the same compound, the inhibition in assay [1] is 12.1% (inactive); in assay [3], -7.3% (inactive); in assay [7] it was 3.51% (inactive); in assay [8], 7.62% (inactive). For the same compound, in assay [2], the inhibition of aggregation is -6.7% (inactive). The nuclei count is 117% in assay [2] and 119% in assay [3]. In assay [4], the fluorescence slope is -0.575 (inactive). Also, in assay [5], the NADPH fluorescence slope was -1.3e-05 (inactive). Besides, the slope in assay [6] is 0.00588 (inactive).
On to `COC(=O)c1cccc(NC(=O)CSc2nnc(COc3ccccc3)n2C)c1`, for which the cell count in assay [1] was 671. Further, the inhibition in assay [1] was -5.4% (inactive); in assay [3], -88% (inactive); in assay [7] it was 11.9% (inactive); in assay [8] it was 14% (inactive). The inhibition of aggregation in assay [2] is -2.2% (inactive). The values for the nuclei count in assay [2] and in assay [3] were 101% and 135%, respectively. For the same compound, the fluorescence slope in assay [4] is -0.436 (inactive). For the same compound, in assay [5], the NADPH fluorescence slope was -4.3e-05 (inactive). Also, the slope in assay [6] was 0.00598 (inactive).
In the case of `CCc1nn(CC(=O)N2CCN(Cc3ccc4c(c3)OCO4)CC2)c(=O)c2cc3occc3n12`, the cell count in assay [1] was 341. Moreover, the inhibition in assay [1] was 1.7% (inactive); in assay [3] it was -0.9% (inactive); in assay [7], -5.95% (inactive); in assay [8], -24.9% (inactive). For the same compound, the inhibition of aggregation in assay [2] was -11.1% (inactive). The nuclei count is 90.2% in assay [2] and 105% in assay [3]. Also, the fluorescence slope in assay [4] was -0.353 (inactive). Further, the NADPH fluorescence slope in assay [5] is -1.6e-05 (inactive). In assay [6], the slope is 0.00432 (inactive).
Regarding `COc1cccc(-n2c(SCC(=O)N3CCCC3)nc3c([nH]c4ccccc43)c2=O)c1`, in assay [1], the cell count is 493. The inhibition in assay [1] is -5.9% (inactive); in assay [3] it was 5.4% (inactive); in assay [7], -9.13% (inactive); in assay [8] it was 55.5% (active). For the same compound, in assay [2], the inhibition of aggregation was 0.6% (inactive). Moreover, the nuclei count came to 75.6% in assay [2] and 91.8% in assay [3]. In addition, the fluorescence slope in assay [4] is -0.544 (inactive). In assay [5], the NADPH fluorescence slope was -1.5e-05 (inactive). Moreover, the slope in assay [6] was 0.00652 (inactive).
Take `CCOC(=O)CN1CC23C=CC(O2)C(C(=O)Nc2ccc(C(C)=O)cc2)C3C1=O` (centres undefined): the cell count in assay [1] amounted to 813. Also, the inhibition was -6.9% (inactive) in assay [1], -18.4% (inactive) in assay [3], -3.34% (inactive) in assay [7] and 7.25% (inactive) in assay [8]. In addition, the inhibition of aggregation in assay [2] was -2.6% (inactive). Moreover, the nuclei count in assay [2] and in assay [3] was 127% in each case. For the same compound, in assay [4], the fluorescence slope is -0.574 (inactive). The NADPH fluorescence slope in assay [5] was -2.3e-05 (inactive). Also, the slope in assay [6] was 0.00637 (inactive).
On to `CCN(CC)CCCNS(=O)(=O)c1ccc(OC)cc1`, for which the cell count in assay [1] was found to be 460. Moreover, the inhibition in assay [1] is 0.5% (inactive); in assay [3], -61.5% (inactive); in assay [7], 13.6% (inactive); in assay [8], 27.9% (inactive). Also, the inhibition of aggregation in assay [2] was -18% (inactive). Moreover, the nuclei count stood at 110% in assay [2] and 134% in assay [3]. Moreover, the fluorescence slope in assay [4] is -0.429 (inactive). Besides, the NADPH fluorescence slope in assay [5] was -0.000105 (inactive). Also, the slope in assay [6] was 0.00623 (inactive).
On to `Cc1csc(NC(=O)C(Cc2ccccc2)n2cccc2)n1` (centres undefined), for which the cell count in assay [1] was 497. Further, the inhibition was -3.7% (inactive) in assay [1], -38.3% (inactive) in assay [3], 1.35% (inactive) in assay [7] and -7.22% (inactive) in assay [8]. In assay [2], the inhibition of aggregation was 27% (inactive). The nuclei count in assay [2] was 56.5%; in assay [3], 117%. In assay [4], the fluorescence slope is -0.538 (inactive). In assay [5], the NADPH fluorescence slope is -5.3e-06 (inactive). Further, in assay [6], the slope is 0.0101 (active).
On to `Cc1nnc(SCC(=O)N2c3ccccc3CC2C)s1` (centres undefined), for which the cell count in assay [1] stood at 528. Moreover, the inhibition was -31.1% (inactive) in assay [1], -46.9% (inactive) in assay [3], 4.91% (inactive) in assay [7] and -5.96% (inactive) in assay [8]. In assay [2], the inhibition of aggregation was 5.8% (inactive). The nuclei count stood at 55.7% in assay [2] and 136% in assay [3]. Also, the fluorescence slope in assay [4] is -0.521 (inactive). Also, the NADPH fluorescence slope in assay [5] was -5.2e-05 (inactive). For the same compound, in assay [6], the slope was 0.00417 (inactive).
`O=C(CSc1nc2ncccc2[nH]1)Nc1ccc2c(c1)OCCO2`: the cell count in assay [1] is 507. Moreover, the inhibition in assay [1] was 1.7% (inactive); in assay [3], -113% (inactive); in assay [7], -4.29% (inactive); in assay [8] it was -22.7% (inactive). In addition, in assay [2], the inhibition of aggregation was 10.1% (inactive). Also, the nuclei count was 87.8% in assay [2] and 177% in assay [3]. Besides, the fluorescence slope in assay [4] is -0.509 (inactive). Also, in assay [5], the NADPH fluorescence slope was 2.9e-05 (inactive). For the same compound, the slope in assay [6] is 0.00643 (inactive).
With `O=C(Nc1ccccc1N1CCCCC1)c1ncoc1-c1ccc(F)cc1`, the cell count in assay [1] was 426. For the same compound, the inhibition is -1.8% (inactive) in assay [1], -180% (inactive) in assay [3], -3.24% (inactive) in assay [7] and -51.9% (inactive) in assay [8]. Further, the inhibition of aggregation in assay [2] was -0.9% (inactive). The nuclei count in assay [2] stood at 87.1%; in assay [3] it was 122%. The fluorescence slope in assay [4] was -0.424 (inactive). Moreover, the NADPH fluorescence slope in assay [5] is 4.4e-06 (inactive). For the same compound, the slope in assay [6] was 0.00948 (inactive).
In the case of `Cc1cc(-n2c(C)cc(C(=O)CSc3nc4ccccc4c(=O)n3Cc3ccco3)c2C)no1`, the cell count in assay [1] was determined as 288. Moreover, the inhibition is -8.6% (inactive) in assay [1], -104% (inactive) in assay [3], 8.08% (inactive) in assay [7] and -48.8% (inactive) in assay [8]. Also, the inhibition of aggregation in assay [2] is 8.4% (inactive). In addition, the nuclei count is 95% in assay [2] and 96.6% in assay [3]. Moreover, the fluorescence slope in assay [4] is -0.441 (inactive). For the same compound, the NADPH fluorescence slope in assay [5] was -2e-05 (inactive). The slope in assay [6] was 0.00698 (inactive).

Values taken from PubChem BioAssay.
